Measured values as given in PubChem BioAssay (Tox21).
Results filed as inconclusive are left out. A call without a number means that no potency is given here. Activity calls are given as the source filed them. The call rests on the fitted dose curve; in most records, active means well fitted cell-killing curve with a large enough effect in the repeat runs; inconclusive means weak or mixed curves; inactive means flat fitted curve, though single readings scatter.

Assay: qHTS RealTime-Glo MT Cell Viability Assay in HepG2 cells - 16 hour (AID 1224885); further: nearly all actives have a fitted effect of over 50% in size
Settings: RealTime-Glo luminescence; series mostly up to 76.8 µM
Description: U.S. Tox21 Program National Center for Advancing Translational Sciences [NCATS] NIH Chemical Genomics Center [NCGC] U.S. Environmental Protection Agency [EPA] National Institutes of Environmental Health Sciences [NIEHS] National Toxicology Program [NTP] U.S. Food and Drug Administration [FDA] Tox21 Assay Overview: Measure of cell viability is critical in the cell-base assay. Analysis of cell viability is necessary for the characterization of cell responses to cytotoxic drugs and environmental stress. A RealTime-Glo MT Cell Viability Assay to monitor cell viability in real time of continues cell culture during 40 hours of compound treatment was used to screen Tox21 10K library compounds in HepG2 cells. The RealTime-Glo MT Cell Viability Assay is a nonlytic, homogeneous, bioluminescent method to measure cell viability in real time using a simple, plate-based method. The assay involves adding NanoLuc luciferase and a cell-permeant prosubstrate to cells in culture. Viable cells reduce the proprietary prosubstrate to generate a substrate for NanoLuc luciferase. This substrate diffuses from cells into the surrounding culture medium, where it is rapidly used by the NanoLuc Enzyme to produce a luminescent signal. The signal correlates with the number of viable cells, making the assay well suited for cytotoxicity studies.
Tox21 Assay Protocol Summary: The mixture of HepG2 cell suspension and reagents were dispensed at 600cells/6 ul/well in 1536-well tissue culture treated black solid bottom plates using a Multidrop dispenser. After the assay plates were incubated at a 37 C/5% CO2 incubator for 5 hours, 23 nL of compounds dissolved in DMSO, positive and negative controls was transferred to the assay plate by a pintool work station. The plates were incubated at 37 C for 40 hours. The luminescence intensity were measured at 0h, 8h, 16h, 24h, 32h and 40h time points using ViewLux plate reader during compound treatment.
Potency means the concentration at half of the fitted maximal effect.

SMILES | Potency
O=C(O)c1cccc(Oc2ccccc2)c1 | inactive
CC(C)(C)S | inactive
CCCCCCCC(=O)Oc1c(Br)cc(C#N)cc1Br | inactive
CC(C)OC(=O)c1ccccc1C(=O)OC(C)C | inactive
O=C1CC[C@@H](C(=O)O)N1 | inactive
C=CCOC(=O)COCCC(C)C | inactive
C=CC(=O)O | inactive
CCCCCCC(CO)CCCC (stereo not given) | inactive
CCCCCCCC/C=C\CCCCCCCC(=O)OCCO | inactive
CCOC(=O)c1ccc(NC(=O)CN2CCCCC2)cc1 | inactive
O=C(C(=O)c1ccco1)c1ccco1 | inactive
COC(CC(C)CCCC(C)(C)O)OC (stereo not given) | inactive
O=S(=O)(O)CO | inactive
CC(C)COC(=O)c1ccc(O)cc1 | inactive
SCCc1cnccn1 | inactive
C1=CCC2CC=CC2C1 (stereo not given) | inactive
COC1CCC=CO1 (stereo not given) | inactive
ClC1=C(Cl)C1(Cl)Cl | inactive
OCC(CO)n1cnc(-c2ccc(F)cc2)c1-c1ccnc(Oc2ccccc2)n1 | inactive
CC(=O)OCC(C)C | inactive

SMILES | Potency
O=C(O)CCC(=O)OC[C@@H](NC(=O)C(Cl)Cl)[C@H](O)c1ccc([N+](=O)[O-])cc1 | inactive
Nc1ccc(N=Nc2ccc(N)cc2)cc1 | inactive
Cc1ccc(S(=O)(=O)NC(=O)NC2CCCCC2)cc1 | inactive
CC1C(C)(C)C2=C(C(=O)CCC2)C1(C)C (stereo not given) | inactive
CN1C(CSCC(F)(F)F)Nc2cc(Cl)c(S(N)(=O)=O)cc2S1(=O)=O (stereo not given) | inactive
CC1=CC[C@@]23C[C@@H]1C(C)(C)[C@@H]2CC[C@H]3C | inactive
CCN(Cc1cccc(S(=O)(=O)O)c1)c1ccc(C(=C2C=CC(=[N+](CC)Cc3cccc(S(=O)(=O)O)c3)C=C2)c2ccc(O)cc2S(=O)(=O)[O-])cc1 | inactive
CNCc1ccc(NC(=O)c2c[nH]c3c2C(=O)CCC3)cc1 | inactive
CC(=O)OCC(=O)[C@@]1(OC(C)=O)[C@@H](C)C[C@H]2[C@@H]3C[C@H](F)C4=CC(=O)C=C[C@]4(C)[C@@]3(F)[C@@H](O)C[C@@]21C | inactive
CNC1CCCN(c2c(F)cc3c(=O)c(C(=O)O)cn(C4CC4)c3c2OC)C1 (stereo not given) | inactive
O=P(O)(O)Oc1ccccc1 | inactive
CCN(CC)CCOC(=O)C(c1ccccc1)c1ccccc1 | inactive
CCC(CO)(CO)CO | inactive
CC(C)N=C=NC(C)C | inactive
CCCCCCCC/C=C/C(=O)O | inactive
O[C@@H](CNC[C@H](O)[C@H]1CCc2cc(F)ccc2O1)[C@@H]1CCc2cc(F)ccc2O1 | 21.3 µM (active)
C=Cc1ccc(OC(C)=O)cc1 | inactive
COC(=O)Nc1nc2ccc(C(=O)C3CC3)cc2[nH]1 | inactive
CCC(CO)(CO)[N+](=O)[O-] | inactive
CCCCCC | inactive
